Test results: PubChem BioAssay (NCI)
“And” between values parts separate entries of the source, which are not always exact repeats. Identical values can stand only once. The panel holds about 83,000 compounds, 20% with a hit somewhere; the sample as a whole holds those more often.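 Treatment: one concentration, 48 hours, 96-well format. Scoring: percent growth, with anything below 10 considered active.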 The source made the active and inactive calls.

Tests used:
Experiment in all cases: NCI-60 one-dose screen, 48 h (100 = growth as untreated, 0 = no growth, -100 = all killed)
[1] = test system: T-47D breast; settings: 10 µM unless noted
[2] = test system: BT-549 breast; settings: 10 µM unless noted
[3] = test system: MDA-MB-435 melanoma; settings: 10 µM unless noted
[4] = test system: SW-620 colon; settings: 10 µM unless noted
[5] = test system: MCF7 breast
[6] = test system: HCT-116 colon; settings: 10 µM unless noted
[7] = test system: HCC-2998 colon; settings: 10 µM unless noted
[8] = test system: KM12 colon; settings: 10 µM unless noted

Measured: growth

CCCCCCCCCCCC[n+]1ccccc1 (tested in a mixture with another compound)
inactive: [1] 14.4%
active: [2] -57.6% | [3] -74% | [4] 0.841% | [5]; 10 µM unless noted 2.79% | [6] -9.07% | [7] -47.7% | [8] -95.7%

CC(C)=CCCC(C)C1=C(O)C(=O)C(C)=CC1=O (stereo unspecified)
inactive: [2] 24.7% | [3] 102% | [5]; 10 µM 66.9% | [7] 100% | [8] 86.8%
active: [1] -66.9% | [4] -49.5% | [5]; 100 µM -52.3% and -33.3% | [6] -85.2%

S=C1SCN(Cc2cccs2)CN1Cc1cccs1
inactive: [1] 56.5% | [2] 98.5% | [3] 93.3% | [4] 82.4% | [5]; 10 µM unless noted 43.9% | [6] 99.4% | [7] 116% | [8] 91.2%

CCN1/C(=C/C(C)=C/c2sc3ccc4ccccc4c3[n+]2CC)Sc2ccc3ccccc3c21
active: [1] -69.8% | [2] -93.3% | [3] -97.2% | [4] -94.2% | [5]; 10 µM unless noted -84.5% | [6] -69.5% | [7] -76.1% | [8] -93.6%

CCOC(=O)c1[nH]c(C#N)c(C(=O)OCC)c1C
inactive: [1] 96.6% | [2] 109% | [3] 94.4% | [4] 103% | [5]; 10 µM unless noted 103% | [6] 103% | [7] 103% | [8] 107%

Cc1ccc2cccc(OC(=O)Nc3cccc(C(F)(F)F)c3)c2n1
inactive: [1] 47.1% | [2] 108% | [3] 91.3% | [4] 58% | [5]; 10 µM unless noted 72.2% | [6] 38% | [7] 87.6% | [8] 44.5%

CN=C(N)N/N=C(\C)c1ccc2c(c1)Cc1ccccc1-2
active: [1] -65.4% | [2] -6.1% | [3] -73.1% | [4] -88.9% | [5]; 10 µM unless noted -99.3% | [6] -100% | [7] -98.5% | [8] -79%

CN=C(N)N/N=C(\c1ccccc1)c1ccc(Br)cc1
active: [3] -60.8% | [5]; 10 µM unless noted 4.81% | [6] 8.58% | [7] -61.1% | [8] 9.22%
inactive: [1] 39.3% | [2] 21.5% | [4] 29.4%

O=Nc1ccc2ccccc2c1O
active: [3] -73.9% | [6] 6.58%
inactive: [1] 51.5% | [2] 100% | [4] 61.8% | [5]; 10 µM unless noted 69.9% | [7] 103% | [8] 79.3%

COC(=O)C(=[N+]=[N-])C(=O)c1ccc([N+](=O)[O-])o1
inactive: [1] 89.7% | [2] 101% | [3] 103% | [4] 44% | [5]; 10 µM unless noted 65.1% | [6] 73.4% | [7] 107% | [8] 94.9%

CCC1C[N+]2=C(c3cc(OC)c(OC)cc3CC2)c2c1cc1n2CCc2cc(OC)c(OC)cc2-1 (stereo unspecified)
inactive: [2] 26.7% | [4] 48.8% | [6] 40.4% | [7] 34%
active: [1] 6.69% | [3] 5.51% | [5]; 10 µM unless noted 9.71% | [8] 7.73%

Cc1nc(Sc2nc3ccc([N+](=O)[O-])cc3s2)sc1C
active: [2] -10.4% | [5]; 10 µM unless noted 1.58% | [6] 2.1%
inactive: [1] 27% | [3] 29.6% | [4] 11.5% | [7] 71.3% | [8] 36.6%

O=C1C=CC(=O)N1c1ccccc1
inactive: [1] 99.8% | [2] 97.1% | [3] 109% | [4] 80.9% | [5]; 10 µM unless noted 106% | [6] 75.1% | [7] 98.7% | [8] 103%

Oc1cc(Cl)ccc1Cc1ccc(Cl)cc1O
inactive: [1] 29.2% | [2] 33.9% | [3] 46.2% | [4] 81.2% | [5]; 10 µM unless noted 68.3% | [6] 41.7% | [7] 88.1% | [8] 98.7%

CCCC[n+]1c(/C=C\c2c(OC)cc(OC)cc2OC)ccc2ccccc21
active: [1] -3.69% | [3] -41.2% | [4] 5.08% | [5]; 10 µM unless noted 4.3% | [6] 2.83% | [7] 2.5% | [8] -78.6%
inactive: [2] 15.5%

Cc1c(O)ccc(SC#N)c1C
inactive: [1] 94% | [2] 104% | [3] 105% | [4] 103% | [5]; 10 µM unless noted 116% | [6] 88% | [7] 96.5% | [8] 97.2%

OC(CSc1ccccc1)CN1CCN(c2ccc(Cl)cc2)CC1 (stereo unspecified)
inactive: [1] 95.9% | [2] 102% | [3] 105% | [4] 105% | [5]; 10 µM unless noted 98% | [6] 90.2% | [7] 95.3% | [8] 110%

C(=N\Nc1ccc2ccccc2n1)/c1ccccn1
inactive: [1] 18.9% | [2] 43.9% | [3] 37.5% | [4] 23.5% | [5]; 10 µM unless noted 15.9% | [6] 18.4% | [7] 17.1% | [8] 29.1%

Cc1ccccc1NC(=O)Cc1csc2[n+]1C(=O)/C(=C/c1ccc([N+](=O)[O-])cc1)S2
inactive: [1] 84.2% | [2] 88.9% | [3] 97.5% | [4] 107% | [5]; 10 µM unless noted 92.7% | [6] 84.4% | [7] 82.2% | [8] 98.4%

Cc1cc(I)nc2ccccc12
inactive: [1] 95.8% | [2] 104% | [3] 112% | [4] 107% | [5]; 10 µM unless noted 101% | [6] 106% | [7] 103% | [8] 115%

CCCCN(CCCC)CCCCCCCCCCO
inactive: [1] 94.6% | [2] 102% | [3] 107% | [4] 103% | [5]; 10 µM unless noted 99% | [6] 90.2% | [7] 103% | [8] 103%

S=c1[nH]c2cc(Cl)ccc2s1
inactive: [1] 90.4% | [2] 100% | [3] 98.8% | [4] 113% | [5]; 10 µM unless noted 95.2% | [6] 96.6% | [7] 97.4% | [8] 96.5%

COC1=CC(=O)c2c(O)c3c(c(O)c2C1=O)CC(C)(O)OC3 (stereo unspecified)
inactive: [2] 28.1% | [4] 16.6%
active: [1] 0.836% | [3] -95% | [5]; 10 µM unless noted -27.1% | [6] -27.6% | [7] -20.5% | [8] 9.83%

CC(C)c1ccc(Nc2n[nH]c(=S)s2)cc1
inactive: [1] 85.6% | [2] 96.2% | [3] 97.1% | [4] 110% | [5]; 10 µM unless noted 101% | [6] 101%

CCC(C)(O)Cc1ccc(Cl)cc1 (stereo unspecified)
inactive: [1] 94.9% | [2] 98.5% | [3] 101% | [4] 99.4% | [5]; 10 µM unless noted 92.8% | [6] 97.7% | [7] 109% | [8] 101%

Clc1ccccc1C(c1ccccc1)(c1ccccc1)n1ccnc1
inactive: [1] 13.4% | [2] 42.5% | [3] 33.8% | [4] 43.6% | [5]; 10 µM unless noted 18.3% | [6] 22.3% | [7] 52% | [8] 27%

OC(c1cc(-c2ccc(C(F)(F)F)cc2)nc(C(F)(F)F)c1)C1CCCCN1 (stereo unspecified)
inactive: [2] 52.1% and 93.5% and 85.3%
active: [1] -69.2% and -89.5% and -17.2% | [3] -63% and -91.8% and 6.26% | [4] -80.4% and -84.6% and -55.6% | [5]; 10 µM unless noted -88% and -86.5% and -59.3% | [6] -82% and -96.2% and 3.87% | [7] -66.8% and -95% and -74.6% | [8] -80.1% and -85.2% and -62.3%

OC(Cc1cc(CC(O)(C(F)(F)F)C(F)(F)F)nc(CC(O)(C(F)(F)F)C(F)(F)F)c1)(C(F)(F)F)C(F)(F)F
inactive: [2] 11.3% | [4] 14.6% | [7] 23.9%
active: [1] -1.31% | [3] 0.574% | [5]; 10 µM unless noted 4.14% | [6] 3.99% | [8] 1.25%

COc1ccc2c(c1OC)OCC(CN(C)C)C2=O (stereo unspecified)
active: [4] -78.3%
inactive: [1] 69.5% | [2] 82.4% | [3] 96.1% | [5]; 10 µM unless noted 75% | [6] 77.6% | [7] 105% | [8] 96.8%

CCc1cnc2ccccc2c1/C=C/c1ccc(N(C)C)cc1
active: [3] 7.56%
inactive: [1] 31.3% | [2] 49.8% | [4] 32.1% | [5]; 10 µM unless noted 20% | [6] 24.6% | [7] 68.4% | [8] 25.5%

Cc1cc(C(=O)c2ccc(Cl)cc2)ccc1O
inactive: [1] 97% | [2] 94.7% | [3] 95.6% | [4] 98% | [5]; 10 µM unless noted 108% | [6] 84.8% | [7] 102% | [8] 103%

CC(=O)c1c(O)c(C)c(O)c2c1OC1=CC(=O)C(C(C)=O)C(=O)C12C (stereo unspecified)
inactive: [1] 102% | [2] 55.8% | [3] 78.5% | [4] 74.7% | [5]; 10 µM unless noted 128% | [6] 94% | [7] 58.1% | [8] 72.6%

O=C1C=CC(=O)N1c1cccc2c1CCCC2
inactive: [1] 86.5% | [2] 112% | [3] 88.5% | [4] 99.6% | [5]; 10 µM unless noted 88.3% | [6] 95% | [7] 118% | [8] 109%

Nc1cccc2cccc([N+](=O)[O-])c12
inactive: [1] 113% | [2] 105% | [3] 108% | [4] 106% | [5]; 10 µM unless noted 86.6% | [6] 104% | [7] 103% | [8] 113%
